Screening data: PubChem BioAssay, National Center for Advancing Translational Sciences (NCATS)
Pol eta inh-1: blocks human DNA polymerase eta activity; AID 588591; hit rate 1.2% among 390,000; recombinant Pol eta, fluorescent DNA replication assay; Potency, µM (series often up to 114 µM), without a hit: top-dose activity change, negative = inhibition, hits mostly inhibitors; note: potency is the fitted concentration of half-maximal effect; % is set by controls: 0 for no effect and ±100 for the full control effect
Target sequence (Q9Y253 whole entry, looked up): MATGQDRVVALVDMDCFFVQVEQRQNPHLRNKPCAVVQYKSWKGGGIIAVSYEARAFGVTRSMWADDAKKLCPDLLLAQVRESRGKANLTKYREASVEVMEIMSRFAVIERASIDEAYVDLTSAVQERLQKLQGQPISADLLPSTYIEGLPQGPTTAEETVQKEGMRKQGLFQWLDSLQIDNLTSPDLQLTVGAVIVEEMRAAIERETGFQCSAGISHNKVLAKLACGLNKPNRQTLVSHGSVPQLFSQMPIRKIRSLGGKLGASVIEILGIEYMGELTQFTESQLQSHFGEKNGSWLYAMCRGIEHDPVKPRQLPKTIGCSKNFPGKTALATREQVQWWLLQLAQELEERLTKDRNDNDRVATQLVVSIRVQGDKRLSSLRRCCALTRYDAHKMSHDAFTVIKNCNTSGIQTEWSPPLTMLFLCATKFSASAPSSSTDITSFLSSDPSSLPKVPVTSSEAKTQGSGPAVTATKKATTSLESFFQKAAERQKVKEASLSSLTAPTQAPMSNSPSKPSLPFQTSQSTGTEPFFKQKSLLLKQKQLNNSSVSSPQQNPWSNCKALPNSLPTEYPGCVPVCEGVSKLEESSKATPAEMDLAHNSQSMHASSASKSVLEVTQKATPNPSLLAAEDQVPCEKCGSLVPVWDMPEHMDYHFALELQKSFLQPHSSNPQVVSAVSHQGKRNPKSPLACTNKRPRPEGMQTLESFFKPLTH
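Fluorescent replication assay: 50 nM final substrate added after a 15 min room-temperature compound preincubation with 10 nM enzyme. Signal taken at 0 min and again at 10 min.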
Pol iota inh: DNA polymerase iota (human) inhibition | Potency, µM (series often up to 115 µM), without a hit: at the highest dose activity, negative = inhibition, actives largely listed as inhibitors | Pol iota fluorescent replication assay, 10 min | Q9UNA4 | hit rate 1% among 390,000; note: potency is the fitted concentration of half-maximal effect
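Pol iota at 10 nM preincubated 15 min with compounds at room temperature; reaction started with fluorescent substrate, 50 nM final. Fluorescence read kinetically at 0 and 10 min; buffer-only wells as negative control.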
WRN inhibitor: inhibitors of human WRN helicase; Q14191; WRN helicase unwinding, fluorescent forked duplex, kinetic; Potency, µM (series often up to 114 µM), without a hit: at the highest dose activity change, negative = inhibition, actives largely listed as inhibitors; hit rate 0.46% among 360,000; AID 651768; note: potency is the fitted concentration of half-maximal effect; % is set by controls: 0 for no effect and ±100 for the full control effect; nearly all actives have a fitted effect of over 55% in size
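Kinetic red-fluorescence monitoring (525/598 nm) tracks WRN helicase activity after 100 nM fluorophore-quencher forked duplex and 2 mM ATP are added to 20 nM enzyme pretreated 15 min at room temperature with compound.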
Pol kappa inh-1: inhibitors of human DNA polymerase kappa; Q9UBT6; purified Pol kappa, fluorescent DNA synthesis assay, 10 min; Potency, µM (doses to about 107 µM), inactives show top-dose activity, negative = inhibition, hits mostly inhibitors; hit rate 0.53% among 400,000; note: potency is the fitted concentration of half-maximal effect; % is set by controls: 0 for no effect and ±100 for the full control effect
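Fluorescent qHTS in 1536-well format: enzyme (10 nM) and compound sat 15 min at room temperature before 50 nM substrate (final) was added. Signal taken at 0 and 10 min; no-enzyme buffer wells were negative controls.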
Pol beta inh: DNA polymerase beta (human) inhibition. P06746. Pol beta primer extension/strand displacement, fluorescence kinetic. Potency, µM (titrated, usually from 114 µM), for inactives: at the top dose activity change, negative = inhibition, most hits filed as inhibitors. hit rate 1.3% among 340,000. AID 485314; note: potency is the fitted concentration of half-maximal effect; % is set by controls: 0 for no effect and ±100 for the full control effect
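Preincubation: enzyme (10 nM) with compound, 15 min, RT. Reaction: substrate added to 50 nM final. Reads: 0 and 10 min. Analysis: normalized, Hill fit.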
PGK validate: blocks T. brucei phosphoglycerate kinase; shares compounds with Pol kappa inh-1; TbPGK coupled GAPDH assay, Kinase-Glo luminescence; Potency, µM (highest dose often 57.5 µM), without a hit: at the top dose activity change, negative = inhibition, most hits filed as inhibitors; hit rate 79% among 500; AID 686980; note: potency is the fitted concentration of half-maximal effect; % is set by controls: 0 for no effect and ±100 for the full control effect; nearly all actives have a fitted effect of over 65% in size
POLI cherry-pick: Confirm cherry-picked inhibitors of human polymerase iota; hit rate 77% among 1,500; Pol iota primer extension, TAMRA/BHQ fluorescence; Potency, µM, usual class: inhibitors; shares compounds with Pol kappa inh-1; note: potency is the fitted concentration of half-maximal effect
GALK inh confirm: galactokinase (human) inhibition, confirmation; shares compounds with Pol eta inh-1; purified GALK, Kinase-Glo ATP depletion luminescence; Potency, µM (highest dose often 115 µM), inactives show top-dose activity, negative = inhibition, actives largely listed as inhibitors; hit rate 70% among 150
Redox cycling: generates H2O2 by redox cycling, flagging GALK artifacts. shares compounds with Pol eta inh-1. Phenol red-HRP H2O2 redox cycling, absorbance 600 nm. Potency, µM (highest dose often 115 µM), inactives show at the top dose activity change, negative = H2O2 signal, most hits filed as inhibitors. hit rate 40% among 150
HEK293 viability: reduces HEK-293 cell viability in GALK counter-screen | AID 2547 | shares compounds with Pol eta inh-1 | hit rate 10% among 170 | Potency, µM (top dose mostly 46.1 µM), inactives show at the top dose activity change, negative = cytotoxicity, usual class: inhibitors | HEK-293 viability, ATP luminescence (CellTiter-Glo), 24/48 h; note: potency is the fitted concentration of half-maximal effect; % is set by controls: 0 for no effect and ±100 for the full control effect
Pol kappa inh-2: Pol kappa (human) inhibition, cherry-pick confirmation; AID 720501; purified Pol-kappa, fluorescent strand-displacement substrate; Potency, µM, most hits filed as inhibitors; hit rate 76% among 920; shares compounds with Pol eta inh-1; note: potency is the fitted concentration of half-maximal effect
Pol eta inh-2: confirmation of human DNA polymerase eta inhibitors; shares compounds with Pol eta inh-1; Pol eta primer extension, TAMRA/BHQ fluorescence, 10 min; Potency, µM, most hits filed as inhibitors; hit rate 64% among 2,600; AID 720502; note: potency is the fitted concentration of half-maximal effect
* marks the source's active call; other numbers are inactive results; ? = inconclusive; . = no result given; [ ] = dose if it differs, or a comment. Compounds with a hit are over-represented: about 2.3% of the library has one in this group of screens. Calls come from the whole dose curve; as a rule, active = well fitted curve in the direction sought with a large enough effect; inconclusive = small, poorly fitted or top-dose-only effect, or another doubt; inactive = no such curve, though single readings can be large; an effect the other way counts as inactive or inconclusive.

SMILES	Pol eta inh-1	Pol iota inh	WRN inhibitor	Pol kappa inh-1	Pol beta inh	POLI cherry-pick	Pol eta inh-2	others
CN(C)c1ccc(/C=C2/C(=O)NC(=O)N(Cc3ccco3)C2=O)cc1	6.3µM*	16µM*	50µM*	35µM*	?	67*	38*	Pol kappa inh-2=30*
COc1ccc(-n2c(O)c(/C=C/C=Nc3ccccc3)c(=O)[nH]c2=O)cc1	20µM*	?	?	-11%	21%	60*	76*	Pol kappa inh-2=38*
Cc1ccc(N2C(=O)NC(=O)/C(=C\c3cc(C)n(-c4sc5c(c4C#N)CCCC5)c3C)C2=O)cc1	20µM*	?	50µM*	-37%	?	67*	19*
NC(N)=NCCC[C@H](N)C(=O)O	-2%[57.1 µM]	?	.	1%[60.1 µM]	-11%[57.1 µM]	.	.
CCOc1ccc(-n2c(/C=C/c3ccccc3)nc3ccccc3c2=O)cc1	-13%	5%	.	-9%[60.1 µM]	0%	.	.
CN(N=O)c1ccc(O)c(O)c1	0.89µM*	0.79µM*	.	2.4µM*	0.63µM*	.	.
CC(C)(O)C1O[C@H]2CC[C@@]3(C)[C@@](O)(CC[C@H]4Cc5c([nH]c6ccccc56)[C@@]43C)C2=CC1=O (stereo partly specified)	.	.	.	-1%[19.4 µM]	.	.	.
CC1=C(O)C(=O)[C@@H]2O[C@@H]2C1=O	.	.	.	-4%[19.4 µM]	.	.	.
COC(=O)c1nc(-c2ccc3c(n2)C(=O)C(N)=C(OC)C3=O)c(N)c(-c2ccc(OC)c(OC)c2O)c1C	10µM*	8.9µM*	?	?	?	47*	?	GALK inh confirm=5.3µM*;Redox cycling=6.7µM*;HEK293 viability=-4%
O=C1NC(=S)NC(=O)C1=Cc1ccc2c(c1)CCN2CCCCl	2µM*	?	56µM*	10µM*	?	.	.	PGK validate=2.3µM*
C[C@H](N)C(=O)NCC(=O)N[C@H]1CSSC[C@@H](C(=O)O)NC(=O)[C@H](CO)NC(=O)[C@H]([C@@H](C)O)NC(=O)[C@H](Cc2ccccc2)NC(=O)[C@H]([C@@H](C)O)NC(=O)[C@H](CCCCN)NC(=O)[C@@H](Cc2c[nH]c3ccccc23)NC(=O)[C@H](Cc2ccccc2)NC(=O)[C@H](Cc2ccccc2)NC(=O)[C@H](CC(N)=O)NC(=O)[C@H](CCCCN)NC1=O	.	.	.	14%[60.1 µM]	.	.	.
CC[C@H](C)/C=C(C)/C=C/C1=CC2=C(Cl)C(=O)[C@](C)(OC(C)=O)C(=O)C2=CO1	20µM*	50µM*	50µM*	79µM*	.	.	.
O=C(c1ccccc1NS(=O)(=O)c1ccc(Br)cc1)N1CCOCC1	-10%	3%	?	-3%	-10%	.	.
CC(Oc1ccc(Br)cc1)C(=O)N(Cc1nc(-c2ccccc2)no1)C(C)C (stereo unspecified)	?	-1%	.	?	7%	.	.
O=C1NC(=O)N(CCc2ccc(F)cc2)C(=O)/C1=C/c1ccco1	20µM*	13µM*	35µM*	?	3.2µM*	67*	48*	PGK validate=8.2µM*
